Screens deposited in PubChem by several laboratories.
In the library only some 32% were active in any assay of this set; here they are far more common.
CYP2C19 act – cytochrome P450 2C19 (human) activation | AID 1025 | recombinant CYP2C19, luciferin-H EGE luminescence; active compounds read high; 0 = fully inhibited enzyme, 1 = untreated enzyme | activation factor at 5 µM | 96,000 tested, under 10 active | P33261;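 active = activation factor of at least 2 at 5 µM in the primary screen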
CYP2C9 inhib – human CYP2C9 inhibition | inhibition, % at 5 µM | CYP2C9 Supersomes, luciferin-H conversion, luminescence | AID 777 | 96,000 compounds, 20% hits;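 active = blocking of liver enzyme CYP2C9 beyond about 50% at 5 µM, limit read from the data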
Target sequence (P11712 whole entry, looked up): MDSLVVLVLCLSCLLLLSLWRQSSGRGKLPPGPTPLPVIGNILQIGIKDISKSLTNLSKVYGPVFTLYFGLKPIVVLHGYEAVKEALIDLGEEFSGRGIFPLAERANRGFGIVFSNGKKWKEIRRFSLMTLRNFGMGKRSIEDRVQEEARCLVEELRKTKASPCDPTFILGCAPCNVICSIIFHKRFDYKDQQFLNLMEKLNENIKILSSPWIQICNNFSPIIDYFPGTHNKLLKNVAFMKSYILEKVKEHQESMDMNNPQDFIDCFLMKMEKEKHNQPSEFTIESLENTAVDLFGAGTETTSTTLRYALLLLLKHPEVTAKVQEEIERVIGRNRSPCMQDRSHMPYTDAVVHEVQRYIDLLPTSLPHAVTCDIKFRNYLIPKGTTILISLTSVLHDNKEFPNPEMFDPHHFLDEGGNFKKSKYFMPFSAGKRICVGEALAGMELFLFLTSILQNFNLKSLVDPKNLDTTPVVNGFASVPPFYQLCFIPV
CYP2C9 act – activators of human CYP2C9. recombinant CYP2C9, luciferin-H conversion, luminescence; active compounds read high; factor 1 = untreated enzyme, 0 = blocked. activation factor at 5 µM. 96,000 compounds, 1.4% hits;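 active = activation factor of 2 or more for CYP2C9 at a 5 µM dose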
PostGolgi yeast – growth inhibition of a yeast mutant, post-Golgi transport screen; post-Golgi transport phenotypic cell assay; inhibition, % at 10 µM; 98,000 compounds, 0.9% hits;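 note: yeast cells grown in 1536-well plates; yeast grown about 18 h at 30C before absorbance read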
PostGolgi ctrl – yeast control strain growth, post-Golgi counter-screen; efflux-deficient yeast background strain, growth absorbance A615, 16 h; inhibition, % at 10 µM; 98,000 compounds, 5% hits; AID 738
CYP2C19 inhib – blocks human cytochrome P450 2C19; P33261; CYP2C19 Supersomes, luciferin-H EGE luminescence, 30 min; inhibition, % at 5 µM; 96,000 compounds, 21% hits; AID 778;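 active = CYP2C19 inhibition above a set limit at 5 µM in the primary screen, cut at about 50% in these data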
Of the large screens only hits and unclear results are named; the others gave an inactive call. Cut-off read from the data, not from the text of the source, unless noted: active = inhibition above about 30%; inactive = the rest.

Cn1c2c(c(=O)n(C)c1=O)C1c3cc(Cl)ccc3OCC1CO2 (stereo not given)	CYP2C19 inhib 69
COc1cc(C2C(C#N)=C(N)Oc3cc(N)ccc32)cc(OC)c1OC (stereo not given)	none (no result: CYP2C19 act, CYP2C9 inhib, CYP2C9 act, CYP2C19 inhib)
CCN(CC)c1ccc2c(c1)OC(N)=C(C#N)C2c1cccnc1 (stereo not given)	CYP2C19 inhib 82
Cc1ccc(Nc2nc(N)nc(CN3CCN(Cc4ccc5c(c4)OCO5)CC3)n2)c(C)c1	CYP2C19 inhib 51.5
CCOc1ccccc1C(=O)NC(C(=O)Nc1ccccc1N1CCOCC1)C(C)C (stereo not given)	CYP2C9 inhib 73.3
CCCS(=O)(=O)c1snnc1C	none
CSc1nc(Oc2ccc(C)cc2)cc(C(F)(F)F)n1	none
Cc1cc(C)n(-c2nc(NCc3cccnc3)c3c4c(sc3n2)COC(C)(C)C4)n1	CYP2C9 inhib 59
O=C(NNC(=S)Nc1ccccc1)c1ccncc1	CYP2C9 inhib 69, CYP2C19 inhib 70
O=C(Nc1cccc(-c2cn3ccccc3n2)c1)c1cccc(Cl)c1	CYP2C9 inhib 84
CS(=O)(=O)Nc1ccccc1C(=O)Nc1cccc(Cl)c1	CYP2C9 inhib 68
N#CC1=C2SCN(Cc3ccccc3)CN2C(=O)CC1c1cccs1 (stereo not given)	CYP2C9 inhib 60, CYP2C19 inhib 51
CCOC(=O)c1cnn(CCOC(=O)Cc2cccs2)c1NC(=O)Cc1cccs1	CYP2C9 inhib 89, CYP2C19 inhib 88
CCOC(=O)c1c(CN2CCN(C)CC2)n(C)c2cc(Br)c(OC)cc12	CYP2C9 inhib 56
COc1ccc(OC)c(CCNC(=O)Cn2sc3nc(C)cc(C)c3c2=O)c1	CYP2C9 inhib 65
COc1ccc(-c2cc(=O)n(-c3nc4ccccc4[nH]3)[nH]2)cc1	none
CCn1cc(C(=O)OCC(=O)NCc2ccc3c(c2)OCO3)c(=O)c2ccc(C)nc21	none
O=C(COC(=O)c1cccc(NC(=O)c2ccco2)c1)c1ccc(Br)cc1	CYP2C9 act 2.3
Cc1cc(C)c(S(=O)(=O)c2ccccc2)c(OC(=O)c2cc(F)c(F)cc2Cl)n1	none
O=c1ccc(Oc2nc(N3CCOCC3)nc(N3CCOCC3)n2)n[nH]1	none
CCOC(=O)C1C(=O)Nc2nc3ccccc3n2C1C(C)C (stereo not given)	none
CCC(=NCc1ccccc1)c1c(C(F)(F)F)[nH]n(-c2nc3ccccc3s2)c1=O	CYP2C9 inhib 94, CYP2C19 inhib 68
O=S(=O)(NCC(c1ccccc1)N1CCNCC1)c1ccc(Cl)cc1 (stereo not given)	CYP2C19 inhib 60
O=C(CSc1ccccn1)c1ccc2c(c1)OCO2	CYP2C19 inhib 98.5
CCc1ccc(C2=NN(c3ccc(S(N)(=O)=O)cc3)C(c3ccc(F)cc3)C2)cc1 (stereo not given)	PostGolgi ctrl 90.5
CC(=O)c1nn(-c2cccc(Br)c2)cc1C(=O)c1ccc(Br)cc1	CYP2C9 act 2.4
Cc1ccccc1-n1c(SCC(N)=O)nc2sc(-c3ccccc3)cc2c1=O	CYP2C9 inhib 84, CYP2C19 inhib 63
CCCCn1c(SCC(=O)Nc2cc(C)on2)nc2ccccc2c1=O	none
c1ccc(OCc2nnc3sc(C4COc5ccccc5O4)nn23)cc1 (stereo not given)	none
O=C(CSc1nnnn1C1CCCCC1)NCc1ccco1	none
Cc1c(CNC(=O)c2nn3c(c2Cl)NC(c2ccccc2)CC3C(F)(F)F)cnn1C (stereo not given)	none
COc1ccc(-c2nc3ccccc3c(=O)o2)cc1OC	none
COc1ccc(OC)c(S(=O)(=O)N2CCCc3ccccc32)c1	CYP2C19 inhib 84
CCCc1cc(=O)oc2cc3occ(C)c3cc12	CYP2C9 inhib 76, CYP2C19 inhib 71
CCOC(=O)C1CCN(S(=O)(=O)Cc2ccccc2)CC1	CYP2C9 inhib 69
CC(Sc1nc(NCc2ccccc2)nc(N(C)C)n1)C(=O)Nc1ccccc1 (stereo not given)	CYP2C9 inhib 81.1, CYP2C19 inhib 57.6
Cc1ccc(C(=O)Cn2nnc3c(sc4nc5c(c(-c6ccccc6)c43)CCC5)c2=O)cc1	none
COc1ccc(-c2oc(NC(=O)CSc3ncn[nH]3)c(C#N)c2-c2ccc(OC)cc2)cc1	CYP2C9 inhib 70
Cc1c(NC(=O)COc2ncnc3ccccc23)c(=O)n(-c2ccccc2)n1C	none
CCc1ccccc1N(CC(=O)Nc1cccc(N(C)S(C)(=O)=O)c1)S(C)(=O)=O	none
COc1ccccc1CN1CC(C(=O)NC2CCCCC2)CC1=O (stereo not given)	none
COc1ccc(C2/C(=C(/O)c3ccc(Cl)cc3)C(=O)C(=O)N2CCN2CCOCC2)c(OC)c1 (stereo not given)	none
COC(=O)C1Cc2c([nH]c3ccccc23)CN1 (stereo not given)	CYP2C19 inhib 71
Cn1c(SCc2nc3ccccc3[nH]2)nnc1-c1cnccn1	none
COc1ccc(C)cc1S(=O)(=O)N(C)CC(=O)N1CCCCCC1	none
COc1ccc(S(=O)(=O)N(CC(=O)N2CCN(c3ccccc3OC)CC2)c2ccccc2)cc1	CYP2C9 inhib 87, CYP2C19 inhib 85 (no result: PostGolgi yeast, PostGolgi ctrl)
Cc1ccccc1NC(=O)CC(O)(C(F)(F)F)C(F)(F)F	none
CCCS(=O)(=O)N1CCCC(c2nc(-c3cccc(OC)c3)no2)C1 (stereo not given)	CYP2C9 inhib 77, CYP2C19 inhib 80
CCOc1ccc(S(=O)(=O)Nc2cc(Cl)ccc2O)cc1	CYP2C9 inhib 100, CYP2C19 inhib 100
COc1ccc(NC(=O)CSc2nccn2-c2ccccc2)c(OC)c1	CYP2C19 inhib 95
COc1ccccc1C(=O)NCCNC(=O)c1ccco1	none (no result: CYP2C19 act, CYP2C9 inhib, CYP2C9 act, CYP2C19 inhib)
C=CCNc1ccc(F)c(F)c1N1CCCCCC1=O	none
COc1ccccc1-c1nc2n(n1)C(c1ccccc1Cl)C(C(N)=O)=C(C)N2 (stereo not given)	none
O=C(NC1CC1)c1c[nH]c2ccc(S(=O)(=O)Nc3cccc(C(F)(F)F)c3)cc2c1=O	CYP2C9 inhib 54
CCOC(=O)C(C(=O)Nc1ccccc1)C1CCCCC1 (stereo not given)	none
COc1ccc(NC(=O)CCc2nc(-c3ccc(C)cc3)no2)cc1Cl	none
COc1cc(NC(=O)c2ccccc2)cc(OC)c1	none (no result: PostGolgi yeast, PostGolgi ctrl)
c1ccc(CSc2nnc(-c3ccccn3)n2-c2ccccc2)cc1	CYP2C9 inhib 99
N#Cc1ccc(COc2ccc(CCO)cc2-n2nc3ccccc3n2)cc1	CYP2C9 inhib 89, CYP2C19 inhib 53
N#Cc1c(NC(=O)CSc2nnnn2C2CCCCC2)sc2c1CCCC2	CYP2C9 inhib 66.6
O=C(CSc1nnc(-c2ccccc2)n1Cc1ccco1)Nc1ccc(S(=O)(=O)N2CCCC2)cc1	none
O=C(CN1C(=O)CCS(=O)(=O)c2ccccc21)NCc1ccc2c(c1)OCO2	CYP2C19 inhib 90
CCOC(=O)C1=C(C)N(C)C(=O)NC1c1ccccc1OC (stereo not given)	none
CCC(=O)N1c2ccc(S(=O)(=O)CCC(=O)NCc3ccc4c(c3)OCO4)cc2CC1C (stereo not given)	none
